Where “and” joins values, the source holds several entries; their conditions need not be identical. Identical values can stand only once. Unmarked numbers belong to inactive results. Records with an inconclusive call do not appear. Where a call stands in place of a potency, no number is given. Calls of active or inactive are those of the source. Unless noted, calls come from the whole dose curve; as a rule, active = well fitted curve in the direction sought with a large enough effect in the repeat runs; inconclusive = weak or mixed curves; inactive = no such curve, though single readings can be large; an effect the other way counts as inactive or inconclusive.
Assays:
[1] = qHTS assay for small molecule agonists of the p53 signaling pathway (AID 651631; calls by dose curve; note: nearly all actives have a fitted effect of over 15% in size; note: potency is the fitted concentration of half-maximal effect)
Procedure, shortened: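 Testing took place in human colorectal HCT-116 cells with stable p53RE-driven beta-lactamase. After 16 h of compound exposure at 37 °C, a FRET substrate was added and fluorescence recorded 2 h later.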

[2] = qHTS assay for small molecule agonists of the p53 signaling pathway - cell viability (AID 651633; calls by dose curve; note: nearly all actives have a fitted effect of over 30% in size; note: potency is the fitted concentration of half-maximal effect)
Procedure, shortened: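 Viability counter-read: CellTiter-Glo luminescence (30 min, room temperature) in the same p53RE-bla plates. These plates had been exposed to compounds for 16 h at 37 C.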

[3] = qHTS assay for small molecules that induce genotoxicity in human embryonic kidney cells expressing luciferase-tagged ATAD5 - cell viability (AID 651634; calls by dose curve; note: nearly all actives have a fitted effect of over 25% in size)
Procedure, shortened: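 HEK293T cells carrying luciferase-tagged ATAD5, 2,000 cells/well, exposed to compound for 15.5 hr at 37C. Viability read as live-cell protease activity by CellTiter-Fluor fluorescence after 30 min at 37C.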

[4] = qHTS assay for small molecule disruptors of the mitochondrial membrane potential - cell viability (AID 720634; calls by dose curve;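 note: human HepG2 liver cancer cells; series mostly up to about 83 µM; nearly all actives have a fitted effect of over 20% in size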)
Procedure, shortened: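 HepG2 cells, 2,000 per well, attached overnight, then treated 1 hr at 37 C, 5% CO2. Viability read as ATP by CellTiter-Glo luminescence after 30 min at room temperature. Read in the same wells as the m-MPI membrane-potential dye assay.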

[5] = qHTS assay for small molecule disruptors of the mitochondrial membrane potential (AID 720635); note: potency is the fitted concentration of half-maximal effect
Procedure, shortened: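 Mitochondrial membrane potential tracked with Mito-MPS dye, red aggregates (ex 540/em 590 nm) against green monomers (ex 490/em 535 nm). Compound treatment 1 hr at 37C, dye 30 min in HepG2.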

[6] = qHTS assay to test for compound auto fluorescence at 590 nm (red) in HepG2 cells (AID 720674)
Procedure, shortened: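 We screened compounds on adherent HepG2 cells, incubating them for an hour at 37 C in 5% CO2 before reading emission at 590 nm under 540 nm excitation; values reflect equivalence to Rose Bengal sodium fluorescence.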

[7] = qHTS assay to test for compound auto fluorescence at 535 nm (green) in HepG2 cells (AID 720675)
[8] = qHTS assay to test for compound auto fluorescence at 460 nm (blue) in HEK293 cells (AID 720678)
Procedure, shortened: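 Blue-channel (Ex/Em 405/460 nm) intensity measured in HEK293 cultures after overnight compound exposure at 37C; signal expressed relative to triamterene. Cells plated 2,000 per well in 10% dialyzed FBS medium and allowed 4-5 hr to attach.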

[9] = qHTS assay to test for compound auto fluorescence at 590 nm (red) in HEK293 cells (AID 720679)
Procedure, shortened: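 Red-channel autofluorescence (Ex/Em 540/590 nm; Rose Bengal sodium reference) was measured after overnight 37C, 5% CO2 exposure of attached HEK293 cells, 2,000 per well in medium with 10% dialyzed FBS.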

[10] = qHTS assay to test for compound auto fluorescence at 535 nm (green) in HEK293 cells (AID 720680)
[11] = qHTS assay to test for compound auto fluorescence at 460 nm (blue) in HEK293 cell free culture (AID 720681)
Procedure, shortened: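 Blue fluorescence (Ex 405/Em 460 nm, triamterene-equivalent) was read immediately after pin transfer of compound or DMSO into medium (DMEM, 10% FBS) without cells.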

[12] = qHTS assay to test for compound auto fluorescence at 535 nm (green) in HEK293 cell free culture (AID 720682)
Procedure, shortened: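 DMEM + 10% FBS, cell-free; cpd or DMSO pinned in; Ex485/Em535 read; output as fluorescein-equivalent signal.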

[13] = qHTS assay to test for compound auto fluorescence at 590 nm (red) in HEK293 cell free culture (AID 720683)
Procedure, shortened: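 Red-channel autofluorescence of compounds in culture medium (DMEM, 10% FBS), no cells, measured at 540/590 nm. Rose Bengal sodium is the reference fluorophore for equivalence.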

[14] = qHTS assay to test for compound auto fluorescence at 590 nm (red) in HepG2 cell free culture (AID 720684)
Procedure, shortened: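 Plate contents were MEM with 10% FBS plus test compound or DMSO, no cells. Fluorescence was recorded with 540 nm excitation and 590 nm emission.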

[15] = qHTS assay to test for compound auto fluorescence at 460 nm (blue) in HepG2 cell free culture (AID 720685)
Procedure, shortened: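 Compound (23 nL) or DMSO pinned into cell-free MEM with 10% FBS; blue fluorescence read at 405/460 nm excitation/emission, expressed as auto-fluorescence equivalency to triamterene.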

[16] = qHTS assay to test for compound auto fluorescence at 535 nm (green) in HepG2 cell free culture (AID 720686)
[17] = qHTS assay to test for compound auto fluorescence at 460 nm (blue) in HepG2 cells (AID 720687)
Procedure, shortened: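 Blue-channel autofluorescence (Ex/Em 405/460 nm, triamterene-equivalent) was measured after 1 hr compound exposure at 37 C, 5% CO2. Cells were HepG2, plated overnight at 37 C in MEM plus 10% FBS.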

[18] = target: Glucocorticoid receptor (Homo sapiens) (UniProt P04150); assay: qHTS assay to identify small molecule agonists of the glucocorticoid receptor (GR) signaling pathway (AID 720691; active = well fitted activation curve with a large enough effect in the signal ratio in the repeat runs, not every such curve was filed as active; the % refers to the signal ratio)
Chain of Glucocorticoid receptor (Homo sapiens) (P04150 whole entry, looked up): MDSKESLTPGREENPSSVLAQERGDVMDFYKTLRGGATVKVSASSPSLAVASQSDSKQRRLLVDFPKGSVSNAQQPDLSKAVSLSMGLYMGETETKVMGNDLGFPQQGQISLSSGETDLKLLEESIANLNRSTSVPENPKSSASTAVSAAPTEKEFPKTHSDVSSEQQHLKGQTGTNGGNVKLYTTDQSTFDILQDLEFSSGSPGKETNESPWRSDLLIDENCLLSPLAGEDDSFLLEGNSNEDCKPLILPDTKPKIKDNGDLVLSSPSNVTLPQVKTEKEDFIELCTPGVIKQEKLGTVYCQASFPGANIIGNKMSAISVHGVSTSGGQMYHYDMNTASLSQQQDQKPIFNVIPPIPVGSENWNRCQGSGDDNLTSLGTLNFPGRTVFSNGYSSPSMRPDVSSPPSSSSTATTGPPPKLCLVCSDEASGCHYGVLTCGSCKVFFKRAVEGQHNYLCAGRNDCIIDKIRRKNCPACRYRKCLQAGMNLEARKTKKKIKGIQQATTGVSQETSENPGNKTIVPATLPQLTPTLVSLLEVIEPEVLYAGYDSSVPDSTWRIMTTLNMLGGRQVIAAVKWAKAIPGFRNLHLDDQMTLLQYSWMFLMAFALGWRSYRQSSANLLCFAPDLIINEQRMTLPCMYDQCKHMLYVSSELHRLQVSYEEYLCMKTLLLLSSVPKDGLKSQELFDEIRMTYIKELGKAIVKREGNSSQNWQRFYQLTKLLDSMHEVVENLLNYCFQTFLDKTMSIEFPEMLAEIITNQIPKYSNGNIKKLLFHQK
Procedure, shortened: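 GR-bla HeLa cells carrying a GRE-driven beta-lactamase reporter, exposed to compounds for 18 h at 37 C. Reporter activation read as fluorescence after 2 h with LiveBLAzer B/G FRET substrate at room temperature.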

[19] = target: Glucocorticoid receptor (Homo sapiens) (UniProt P04150); assay: qHTS assay to identify small molecule antagonists of the glucocorticoid receptor (GR) signaling pathway (AID 720692; active = well fitted inhibition curve with a large enough effect in the signal ratio in the repeat runs, not every such curve was filed as active; the % refers to the signal ratio; note: potency is the fitted concentration of half-maximal effect)
Procedure, shortened: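 GR-bla HeLa cells carrying a GRE-driven beta-lactamase reporter received compound after 4 h plating, then dexamethasone (5 nM final). After 18 h at 37C, the FRET substrate was loaded for 2 h at room temperature and fluorescence read.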

[20] = qHTS assay for small molecules that induce genotoxicity in human embryonic kidney cells expressing luciferase-tagged ATAD5 (AID 651632); note: nearly all actives have a fitted effect of over 15% in size; note: potency is the fitted concentration of half-maximal effect
Procedure, shortened: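 HEK293T cells carrying luciferase-tagged ATAD5 were given compound or DMSO vehicle and incubated 16 hr at 37C, 5% CO2. Luciferase activity was read after 30 min at room temperature with Amplite; a rise signals genotoxic stress.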

Compound	Potency [1]	Potency [2]	Potency [3]	Potency [4]	Potency [5]	outcome [6]	outcome [7]	Potency [8]	outcome [9]	outcome [10]	Potency [11]	outcome [12]	outcome [13]	outcome [14]	Potency [15]	outcome [16]	Potency [17]	Potency [18]	Potency [19]	Potency [20]
Cc1ccccn1	inactive	inactive	inactive	inactive	inactive	inactive	inactive	inactive	inactive	inactive	inactive	inactive	inactive	inactive	inactive	inactive	inactive	inactive	inactive	–
OCC1CC2CC1C1CCC(CO)C21 (stereo not drawn)	inactive	–	inactive	inactive	–	inactive	–	inactive	inactive	–	inactive	inactive	inactive	inactive	inactive	inactive	inactive	–	–	inactive
Nc1ccc(C(=O)Nc2ccccc2N)cc1	10.6 µM (active)	–	inactive	inactive	–	inactive	inactive	inactive	inactive	inactive	inactive	inactive	inactive	inactive	inactive	–	inactive	–	–	8.41 µM (active)
CCCCOC(=O)c1ccccc1C(=O)OCC(CC)CCCC (stereo not drawn)	54.5 µM (active)	inactive	inactive	–	–	inactive	inactive	inactive	inactive	inactive	–	inactive	inactive	inactive	inactive	inactive	inactive	inactive	–	inactive
O=C(O)Cc1cc(I)c(Oc2ccc(O)c(I)c2)c(I)c1	4.52 µM (active) and 24.3 µM (active)	3.59 µM (active) and 43.3 µM (active)	inactive	inactive	68.6 µM (active)	inactive	inactive	inactive	inactive	inactive	–	inactive	inactive	inactive	inactive	–	–	inactive	9.1 µM (active) and 3.47 µM (active)	–
CCC(C)N(C)C(=O)c1cc2ccccc2c(-c2ccccc2Cl)n1 (stereo not drawn)	inactive	–	inactive	inactive	inactive	inactive	–	inactive	inactive	inactive	inactive	inactive	inactive	inactive	inactive	inactive	inactive	–	–	inactive
C[C@H](CCC(=O)O)[C@H]1CC[C@H]2[C@@H]3[C@H](O)C[C@@H]4C[C@H](O)CC[C@]4(C)[C@H]3CC[C@]12C	inactive	inactive	inactive	inactive	–	inactive	inactive	inactive	inactive	inactive	inactive	inactive	inactive	inactive	inactive	–	inactive	–	–	–
Cc1c(Cn2ccnc2)c2ccccc2n1CCC(=O)O	inactive	inactive	inactive	inactive	–	inactive	inactive	inactive	inactive	inactive	–	inactive	inactive	inactive	inactive	inactive	inactive	inactive	inactive	–

Reference: PubChem BioAssay (Tox21)
